Results on 21 compounds are retold here after PubChem BioAssay (EPA / NIEHS).

Records with an inconclusive call do not appear. Activity calls are given as the source filed them. The calls were made as follows: active = hit-call score of the fitted dose curve at least 0.9, where 1 is the maximum; inconclusive = response in the unintended direction; inactive = score below 0.9.

Chain of Cellular tumor antigen p53 (Homo sapiens) (P04637 whole entry, looked up): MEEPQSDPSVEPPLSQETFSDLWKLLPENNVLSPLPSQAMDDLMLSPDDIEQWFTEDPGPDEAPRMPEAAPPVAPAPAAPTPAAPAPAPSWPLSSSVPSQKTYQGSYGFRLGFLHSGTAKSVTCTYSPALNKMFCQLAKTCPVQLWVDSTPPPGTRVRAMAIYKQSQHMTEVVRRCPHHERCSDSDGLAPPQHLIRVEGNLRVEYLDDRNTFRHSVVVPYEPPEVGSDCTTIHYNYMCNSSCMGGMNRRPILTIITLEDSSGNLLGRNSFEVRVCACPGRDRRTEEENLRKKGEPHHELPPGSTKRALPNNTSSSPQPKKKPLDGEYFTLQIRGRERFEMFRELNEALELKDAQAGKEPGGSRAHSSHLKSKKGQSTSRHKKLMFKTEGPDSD

The assay addresses Cellular tumor antigen p53 (Homo sapiens) (UniProt P04637). Nature of the assay: TOX21_p53_BLA_p4_ratio: Tox21 HCT-116 p53 Agonism Beta-lactamase Assay, Ratio, Phase 4 (AID 2283601). In outline:
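HCT-116 p53 beta-lactamase reporter cells (4000/well) preincubated 5 h, then compound (217-fold dilution of DMSO stock) for 16 h at 37C. CCF4-AM substrate added 2 h at room temperature; 460/530 nm emission ratio fitted upward versus DMSO.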
Consider `Nc1c(Cl)cc(Cl)cc1Cl`, for which the outcome was inactive.

In the case of `O=C(O)/C=C/c1cnc[nH]1`, the result was inactive.

Take `CC(C(=O)O)c1ccc2c(c1)CC(=O)c1ccccc1S2` (stereo unspecified): the result was inactive.

As for `CC(=O)CC(=O)Nc1ccc(S(=O)(=O)O)cc1`, the result was inactive.

For `C=COCCCCO`, the outcome was inactive.

`CN1CCN(C2=Nc3ccccc3Oc3ccc(Cl)cc32)CC1`: the result was inactive.

With `ClCCl`, the result was inactive.

Consider `Cc1c(O)cc2c(c1C)O[C@](C)(CCC[C@H](C)CCC[C@H](C)CCCC(C)C)CC2`, for which the outcome was inactive.

For the compound `CCCCCCCC/C=C\CCCCCCCC(=O)OCCOC(=O)CCCCCCC/C=C\CCCCCCCC`, the result was inactive.

Regarding `CCCCC(=O)O[C@]1(C(=O)CO)CC[C@H]2[C@@H]3CCC4=CC(=O)CC[C@]4(C)[C@H]3[C@@H](O)C[C@@]21C`, the result was inactive.

For the compound `C[C@H]1c2cccc(O)c2C(O)=C2C(=O)[C@]3(O)C(O)=C(C(N)=O)C(=O)[C@@H](N(C)C)[C@@H]3[C@@H](O)[C@@H]21`, the outcome was inactive.

`COC(=O)N[C@H](C(=O)N[C@@H](Cc1ccccc1)[C@@H](O)CN(Cc1ccc(-c2ccccn2)cc1)NC(=O)[C@@H](NC(=O)OC)C(C)(C)C)C(C)(C)C`: the outcome was inactive.

`CCN(CC)CCNC(=O)c1cc(S(C)(=O)=O)ccc1OC`: the outcome was inactive.

Turning to `CCCCCCCCCCCc1ccccc1`, the result was inactive.

On to `Cc1cccc(C)c1NC(=O)CN1CCCC1`, for which the result was inactive.

Turning to `CCN(CCCc1ccccc1)CCCc1ccccc1`, the result was inactive.

As to `Nc1ccc([N+](=O)[O-])c(N)c1`, the result was inactive.

On to `C=CCC=CC`, for which the result was inactive.

On to `C=CC(=O)NC(C)C`, for which the outcome was inactive.

`CCCCOCCCC`: the result was inactive.

With `NC(=O)[C@@H]1C[C@]2(NC(=O)NC2=O)c2cc(F)ccc2O1`, the outcome was inactive.
